Screening data: PubChem, Broad Institute
aSyn 5UTR act: Activators working through SNCA 5'UTR binding (MLPCN) | alpha-synuclein 5'UTR reporter, activators screen | activity score, % (tested at 7.5 µM), hits read low | 300,000 compounds, 7.1% hits | AID 1814; in the data active = activity score below about -60%
* marks the source's active call; other numbers are inactive results. Not all results are given here.

SMILES	aSyn 5UTR act
COCC(=O)Nc1ccc(C(C)C)cc1	-69*
Cc1ccc(O)c(-c2cc(-c3cccc(Br)c3)n[nH]2)c1	-97*
CC(C)(C)c1csc(N/N=C/c2cccnc2)n1	-173*
CCOc1ccc2nc(N3C(=O)/C(=C/c4ccc(Cl)cc4)NC3=S)sc2c1	-73*
CSCc1ccc(C(=O)NCCSc2ccc(Br)cc2)cc1	-96*
O=C(CSc1ccc(Cl)cc1)N1CCOCC1	-69*
c1ccc(C(Cc2nc(-c3ccccn3)no2)c2ccccc2)cc1	-132*
Cc1cccc(C(=O)NC2CCCCCCC2)c1	-214*
COc1ccc2nc(SCC(=O)N3CCCCC3)c(C#N)cc2c1	-107*
Cc1cc(C)n(-c2nc3ccccc3c(=O)n2OCC(N)=O)n1	-63*
COc1ccccc1/C=C/C=N/n1c(-c2ccccn2)n[nH]c1=S	-100*
CCCCC(=O)NC(c1ccc(N(CC)CC)cc1)c1ccc2cccnc2c1O (stereo not given)	68
COCC1CCCN(C(=O)c2cc(COc3ccc(C(C)=O)cc3)on2)C1 (stereo not given)	-149*
Cc1cc(NC(=O)c2ccccc2)c(Cl)cc1N	64
O=C(Oc1ccc2ccc(OC(=O)N3CCCCCC3)cc2c1)N1CCCCCC1	-81*
Cc1ccc(-c2nnc(SCC(=O)N3CCCC3)o2)cc1	-104*
O=C(NCC1CCCO1)c1cc2ccccc2cc1O (stereo not given)	-125*
CC(C)=NNc1nc(-c2ccccc2)cs1	-182*
Cc1cc(C(=O)N/N=C/c2cccs2)n[nH]1	-83*
CN=C(c1ccc(C)cc1)n1c(=S)nc(-c2ccc(C)cc2)n(C)c1=S	-149*
Cc1c(C(=O)NCC(C)C)sc2nc(-c3ccc(F)cc3)cn12	-128*
Cc1cccc(NC(=O)c2ccc(CN3CCN(Cc4ccccc4)CC3)cc2)c1	-77*
Cc1csc(NC(=O)c2oc3ccccc3c2C)n1	-68*
Cc1nn(C)c(C)c1C(C)NC(=O)c1cc(COc2ccc(F)c(F)c2)on1 (stereo not given)	-68*
COc1cc2c(cc1OC)C(c1cccs1)N(C(=S)NC(C)C)CC2 (stereo not given)	-74*
SMILES	aSyn 5UTR act
C(=C\c1nc(-c2ccccc2)no1)/c1ccccc1	-154*
OC1CCCN(CC(O)COc2ccc(-c3ccccc3)cc2)C1 (stereo not given)	-74*
Cc1ccc(-c2cc(C(=O)N3CCN(c4ccccc4O)CC3)c3ccccc3n2)o1	-81*
Cc1ccccc1NC(=O)C1Cc2ccccc2CN1C(=O)c1ccco1 (stereo not given)	-132*
Nc1ccccc1-c1nc2ccccc2s1	-240*
O=C(Nc1ncc2c(n1)CC(c1ccco1)CC2=O)c1ccccc1 (stereo not given)	-72*
Cc1cc(C(=O)N/N=C/c2cc(Br)cc(Br)c2OC(=O)c2ccccc2)n[nH]1	89
CC(=O)Nc1sc(C)c(C)c1C(=O)OCC(=O)N(CC(C)C)c1c(N)n(Cc2ccccc2)c(=O)[nH]c1=O	77
CNC(=O)c1ccsc1NC(=O)c1sc2ccccc2c1Cl	-168*
Cc1ccc(C(=O)Nc2ncc(C)s2)o1	-119*
Brc1ccccc1/C=N/Nc1ccc2ccccc2n1	-256*
Cc1ccc(C)c(NC(=O)/C(C#N)=C/c2cn(CC(=O)NCc3ccco3)c3ccccc23)c1	58
Cc1cccc(-n2cnc3cc(C(=O)N4CCCCC4)ccc32)c1	-74*
Clc1ccc(/C=N\Nc2ccccc2)cc1	-67*
Cc1ccccc1Nc1nnc(SCC(=O)Nc2ccccc2[N+](=O)[O-])s1	-81*
CCOC(=O)c1ccc(Nc2ncccc2[N+](=O)[O-])cc1	-218*
O=C(NCc1ccco1)Nc1ccc2nsnc2c1	-76*
C=CCNC(=O)c1ccc(-c2cccc([N+](=O)[O-])c2)o1	-115*
O=C(NCCc1ccccc1)c1ccc2c(c1)OCO2	91
Cc1occc1C(=O)NCCCc1ccccc1	-71*
O=C(Nc1ccc(N2CCOCC2)cc1)Nc1cnsn1	-114*
COc1ccc(/C=N/N=C(\N)c2nonc2N)cc1OC	-93*
COC(=O)c1ccc(C2N=C(c3cccs3)CC(c3ccccc3O)N2)cc1 (stereo not given)	-98*
CCOC(=O)C1CCN(C(=O)CNC(=O)c2nn(-c3ccc(OC)c(Cl)c3)c(=O)c3ccccc23)CC1	-70*
C=CCn1cnc2c(nnn2-c2ccc(C)c(C)c2)c1=O	-122*
SMILES	aSyn 5UTR act
NNC(=O)COc1ccccc1[N+](=O)[O-]	-87*
CCCCC(=O)Nc1ccc2c(c1)nc1n2CCSC1	-84*
Nc1nc2ccccc2n1C(=O)CCc1ccccc1	-63*
O=C(COC(=O)Cn1cnc2ccccc21)Nc1ccc2c(c1)C(=O)c1ccccc1C2=O	-153*
CCN(CC)S(=O)(=O)c1ccc2c(c1)nc(-c1ccccn1)n2C	-73*
COc1ccc(C(=O)Nc2ccc(NC(=O)C3CC3)nc2)cc1	-87*
Cc1ccc(C2Nc3ccc4ccccc4c3C3=C2C(=O)CC(C)(C)C3)o1 (stereo not given)	-73*
COc1cc(OC)cc(C(=O)Nc2ccc(-n3cnnn3)c(C)c2)c1	-93*
O=C(O)CCCN1C(=O)/C(=C\c2ccc(-c3nc4ccccc4s3)o2)SC1=S	-83*
Cc1ccc2nc(-c3ccc(NC(=O)c4ccco4)cc3)[nH]c2c1	-163*
Cc1cc(/C=C2\SC(=S)N(C)C2=O)c(C)n1-c1cccc(O)c1	-71*
CN(C)c1ccc(-c2sc(Nc3ccccc3)n[n+]2-c2ccc(F)cc2)cc1	-203*
COc1cccc(N2CCN(c3cnc4ccccc4n3)CC2)c1	-116*
